Laboratory results published in PubChem BioAssay AID1117267 (The Scripps Research Institute Molecular Screening Center, 2014).
Out of some 92,000 compounds screened, about 1,200 (1.3%) were called active. The entries come from a sample that favours actives as a whole. Unmarked numbers belong to inactive results.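 How the source made its calls: active means activation above the mean of all tested compounds plus 3 SD (cut at about 9.5% in these data); inactive means the rest.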

Assay: compounds raising TTR promoter-driven luciferase – cell-based, luminescence, SH-SY5Y, TTR promoter Gaussia luciferase, primary screen (AID 1117267);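 further: cells exposed to compounds for one day before reading; 0% = median of all test compound wells on the plate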
Details: at 16.7 µM, hits give high values, 100% = recombinant luciferase protein wells

Row | SMILES | activation
1 | CCOC(=O)CCc1c(C)c2ccc(OCc3nn[nH]n3)c(C)c2oc1=O | 3.81%
2 | CCN(CC)CCCN=C(N)N | -0.95%
3 | Cc1ccc(CN2CCCOCCS2(=O)=O)cc1 | 11.7% (active)
4 | COc1ccc(Cn2cc(COC(=O)N(C)Cc3ccccc3)nn2)cc1 | 0.33%
5 | CCSc1nc(O)c(C(c2cccc(OC)c2)c2c(O)nc(SCC)[nH]c2=O)c(=O)[nH]1 | 1.15%
6 | CCOc1ccc(C(=O)NCC(=O)N2CCN(c3ccc(C(F)(F)F)cn3)CC2)cc1 | 0.73%
7 | O=C(O)Cn1c(Cc2ccccc2)nc2ccccc21 | 20.6% (active)
8 | COc1cc2c(=O)n(C)c3ccccc3c2cc1OC | -0.16%
9 | CCOC(=O)c1c(-c2ccccc2)oc2ccc(OCC(=O)NN)cc12 | 3.27%
10 | Cc1nc2nc(C)c(CCC(=O)N3CCN(c4ccccc4)CC3)c(C)n2n1 | 25.8% (active)
11 | COc1ccc(CCOC(=O)CNC(=O)c2ccc(Cl)cc2Cl)cc1 | -0.5%
12 | CCCOC1CCCN(Cc2cn(C)nc2-c2ccccc2F)C1 (centres undefined) | 0.85%
13 | O=C1CC(Sc2ncn[nH]2)C(=O)N1c1ccccc1 (centres undefined) | -1.83%
14 | Cc1cc(C)c(C#N)c(SCc2ccccc2C(=O)O)n1 | 5.37%
15 | O=C(NCc1ccccc1)C(c1cccnc1)N(C(=O)c1csnn1)c1ccc(F)cc1 (centres undefined) | 4.37%
16 | O=C(c1ccc(Cl)c(Cl)c1)N1CCCC1 | 4.23%
17 | CN(C)c1ccc(NC(=O)CN2C3CCCC2CC(NC(=O)c2ccccc2)C3)cc1 (centres undefined) | -2.32%
18 | Brc1ccc(-c2csc(N/N=C/c3cccnc3)n2)cc1 | -4.96%
19 | N#Cc1c(N2CCCCC2)nc(N)c2c(N)nc(SCC(=O)O)cc12 | 0.31%
20 | COc1ccccc1C(=O)NC(=S)Nc1ccccc1N1CCCCC1 | 1.44%

Row | SMILES | activation
21 | O=c1ccn([C@@H]2O[C@H](CNS(=O)(=O)c3cc4ccccc4s3)[C@@H](O)[C@H]2O)c(=O)[nH]1 | -0.41%
22 | Cc1ccc(NC(=O)CN(C)C(=O)COC(=O)c2nccnc2N)cc1 | -0.56%
23 | Brc1ccc(/C=N/N2CCN(C3c4ccccc4-c4ccccc43)CC2)s1 | 19.4% (active)
24 | COc1ccc(-c2cc3ccc(OCc4nn[nH]n4)cc3oc2=O)cc1 | 0.67%
25 | CC(=O)Nc1ccc(N2C(=O)CC(Sc3nccc(C)n3)C2=O)cc1 (centres undefined) | -1.45%
26 | COc1cccc(OC)c1C(=O)OCC(=O)/C(C#N)=C(\C)N | -0.74%
27 | Cc1c(NS(=O)(=O)c2ccc(NC3CCCC3)c([N+](=O)[O-])c2)c(=O)n(-c2ccccc2)n1C | 12.5% (active)
28 | Cc1ccc(NC(=O)CN(C)Cc2ccc(F)cc2)c([N+](=O)[O-])c1 | 2.25%
29 | COc1cccc(C2CC(c3cccs3)=NN2C(=O)CSC2=NCCS2)c1OC (centres undefined) | -2.03%
30 | CCN(C(=O)COC(=O)c1ccccc1O)c1cccc2ccccc12 | -1.17%
31 | C=CCN(Cc1nc(-c2cc(OC)c3c(c2)OCO3)oc1C)C1CCS(=O)(=O)C1 (centres undefined) | -0.47%
32 | COc1ccc(-c2nn(-c3ccccc3)cc2/C=C\C(=O)N2CCOCC2)cc1[N+](=O)[O-] | -1.35%
33 | CCOC(=O)[C@H]1[C@H]2COc3ccc(OC)cc3[C@@H]2N2C(=O)c3ccc(F)cc3NC(=O)[C@@]12C | 1.68%
34 | O=C(COc1ccc(Cl)cc1Cl)NCCCNC(=O)c1cnccn1 | 1.09%
35 | COc1ccc(CNc2nccs2)cc1 | -0.05%
36 | O=C(COC(=O)c1ccc2ncsc2c1)Nc1ccc(Cl)cc1 | 1.52%
37 | CCCCN(C)CCNC(=O)C1CCCN(S(=O)(=O)c2cccc3nsnc23)C1 (centres undefined) | 14.2% (active)
38 | COc1ccc(NC(=O)CCNC(=O)Cn2cnc3sc4c(c3c2=O)CCCC4)cc1OC | -1.59%
39 | O=C(CCC(=O)c1cccs1)NC1CCCCCC1 | -2.1%
40 | Cc1cc(C)c2nc3nc(C)cc(C)c3c(N)c2c1 | 13.6% (active)

Row | SMILES | activation
41 | C/C(CC(=O)Nc1ccc(N(C)C)cc1)=N\NC(=O)c1ccccc1F | 15.4% (active)
42 | Cc1cccc(OCCCC(=O)Nc2ccc(S(=O)(=O)N3CCCC3)cc2)c1 | -3.27%
43 | COc1ccccc1N1CCN(Cc2cc(OC)c3c(c2)OCO3)CC1 | 16.9% (active)
44 | COc1cc(C(=O)NNC(=O)CN2C(=O)NC3(CCCC3)C2=O)cc(OC)c1OC | -1.23%
45 | CC1CN(C(=S)Nc2ccc(Br)cc2Cl)CC(C)O1 (centres undefined) | -0.06%
46 | O=C(NC(=O)c1ccccc1N1CCCCC1)Nc1ccc(Br)cc1 | 22.9% (active)
47 | COc1ccccc1N1CCN(c2nc(C)cc(=O)[nH]2)CC1 | -0.14%
48 | Cc1ccccc1/[N+]([O-])=C/c1ccncc1 | 11% (active)
49 | O=C(CCC1CCN(C(=O)c2cccc(Cl)c2F)CC1)Nc1ccccc1 | -1.31%
50 | CCOC(=O)c1c(C)c(C(=O)NCCc2ccc(S(N)(=O)=O)cc2)c(C)n1CC | -1.43%
51 | COc1cc(NC(=S)N2CCCC(C)C2)cc(OC)c1OC (centres undefined) | 4.11%
52 | O=C(NCc1ccc(Cl)cc1)C1CCN(S(=O)(=O)c2cccs2)CC1 | -1.39%
53 | CC(NC(=O)C(C)(C)C)C(c1cccs1)N1CCN(Cc2ccccc2)CC1 (centres undefined) | -0.04%
54 | COC(=O)[C@]12C[C@H](CC(=O)NCc3cccs3)C(=O)N(CCc3ccc(OC)c(OC)c3)C1=C[C@H](C(C)C)O[C@@H]2C1CC1 | -0.36%
55 | COc1ccccc1CNC(=O)C1CCN(S(=O)(=O)c2ccc3c(c2)OCCO3)CC1 | 0%
56 | COC(=O)c1cnn2c(C(F)(F)F)cc(-c3ccco3)nc12 | 10.2% (active)
57 | Cc1ccccc1Nc1c([N+](=O)[O-])ccc2nonc12 | -2.33%
58 | O=C(CCC(=O)c1cccs1)NCc1ccccc1 | 9.7% (active)
59 | C=CCN(C(=O)Nc1ccc2c(c1)nc(C)n2C)c1ccccc1 | 5.19%
